Sampled rows, rich in hits. Any-hit rate of the full collection: about 13%.
CHOP inh – CHOP inhibition in unfolded protein response; CHO-K1 CHOP-promoter luciferase, tunicamycin-induced, 15-18 h; actives 3.8% (n = 220,000); inhibition, % at 10 µM;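 active means compounds that reduced the stress-induced luciferase reporter signal by more than about 70% of percent inhibition, limit read from the data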;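 further: 0% = tunicamycin plus vehicle and 100% = wells without tunicamycin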
WT yeast gro inh – growth inhibition of WT yeast, mitochondrial fusion screen. mitochondrial fusion phenotypic screen, WT strain. inhibition, % at 10 µM. actives 2.1% (n = 190,000). AID 1362; in the data active means inhibition above about 58%; tested in S. cerevisiae
L major viab – reduces viability of Leishmania major promastigotes. AID 1063. actives 9% (n = 200,000). resazurin fluorescence viability. inhibition, % at 10 µM; in the data active means inhibition above about 50%;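 further: promastigotes grown with compound for 44 hours at 28 °C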
RAM inhibit – yeast RAM network inhibition. S. cerevisiae dse1pr::URA3 reporter, 5-FOA growth OD615, 2 d; analog-sensitive cbk1-as2 kinase mutant strain. inhibition, % at 50 µM. actives 1.8% (n = 190,000);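 active means inhibition above a set limit, 3 SD over mean compound inhibition, cut at about 8.4% in these data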;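 further: 0% = DMSO-only wells with no growth and 100% = 10 µM 1-NA-PP1 full growth; inhibition rescues growth on 5-FOA so higher OD means more RAM inhibition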
* hit, by the source's call; nt = not tested or not shown.

SMILES | CHOP inh | WT yeast gro inh | L major viab | RAM inhibit
Cc1cc(C)nc(SCc2ccc(C(=O)NNC(=O)Nc3cccc(Cl)c3)cc2)n1 | 96.1* | 22.1 | -6.8 | 3.8
COc1ccc2c(c1)C1=C(CC2)C(c2ccc(C)cc2)NC(=S)N1 (stereo not given) | 8.3 | 80.2* | 34.3 | 1.8
COc1cc(OC)cc(N2C(=O)CSCC2=O)c1 | -6.9 | nt | nt | nt
CC1=C(C(N)=O)C(c2cccnc2)n2nc(-c3cccc(C)c3)nc2N1 (stereo not given) | -14.6 | -13.6 | 84.6* | 1.3
COc1cc([N+](=O)[O-])cc(/C=N/NC(=O)Cn2nccc2C)c1O | 8.1 | nt | nt | nt
CCn1nnnc1SCC(=O)Nc1ccc(OC)cc1 | -12.6 | -3.6 | 0.8 | 0.0
Cc1ccc(S(=O)(=O)NC(C(=O)O)c2ccccc2)cc1 (stereo not given) | 4.9 | -14.9 | -8.3 | 2.1
CCCc1cc2c(=O)c(-c3ccc4c(c3)OCCO4)coc2cc1OS(C)(=O)=O | -16.4 | 3.7 | 76.3* | 5.3
O=C(CCn1ccnc1)Nc1ccc2ccccc2c1 | 8.5 | -7.1 | 73.9* | 0.9
NC(=O)c1cc(Cc2ccccc2)sc1NC(=O)c1ccco1 | 40.9 | 72.3* | -0.9 | 1.4
Cc1cc2cc(CN(Cc3ccco3)S(=O)(=O)c3c(C)ccc4nsnc34)c(=O)[nH]c2cc1C | 20.3 | -19.2 | 75.6* | 3.9
COC(=O)C1C(=O)C2=C(CC1C)Nc1ccccc1NC2c1cccs1 (stereo not given) | -1.0 | -16.4 | 26.4 | 1.0
Cc1ccc(Oc2cc(NC(=O)CCCn3nc([N+](=O)[O-])c(Cl)c3C)cc([N+](=O)[O-])c2)cc1 | 80.7* | 22.9 | 24.4 | 3.1
COc1ccccc1CCc1nnc(CCC(=O)NC(C)Cc2cccnc2)o1 (stereo not given) | -0.6 | -6.4 | 0.4 | -0.4
Cc1cc(C)nc(NC(=O)c2cc([N+](=O)[O-])cc([N+](=O)[O-])c2)n1 | -12.4 | 3.5 | 58.9* | 3.6
COc1ccc(/C=C2\COc3ccccc3C2=O)cc1OC | -12.1 | 22.5 | 100.2* | 1.4
COc1ccc(Nc2cc(C)nc3ccccc23)cc1 | 15.4 | -7.9 | 85.9* | 0.7
CN(C)S(=O)(=O)c1cccc(N=C2SCCN2Cc2ccccc2)c1 | 40.4 | nt | nt | nt
O=C(NCc1ccco1)c1cc2n(n1)C(C(F)(F)F)CC(c1ccc(Br)cc1)N2 (stereo not given) | 76.6* | -5.6 | -4.7 | 3.1
CCOC(=O)C(=Cc1ccc(-n2ccnc2)cc1)C(=O)OCC | 0.7 | -7.2 | 79.2* | 0.2
CCOC(=O)Cc1cnc(NC(=O)CSc2nc3ncnc(N)c3[nH]2)s1 | 9.2 | -8.9 | -2.5 | 3.5
COC(=O)N/N=C/c1cn(Cc2ccccc2F)c2ccccc12 | 23.2 | nt | nt | nt
CCOc1ccc(-c2[nH]ncc2Oc2ccccc2OC)c(O)c1 | 82.0* | 32.1 | 15.5 | 1.2
COc1ccc(/C=C/C(=O)c2ccoc2)cc1 | -37.6 | 9.7 | 14.4 | -0.3
O=C(c1cc2ccccc2o1)N1CCCC1 | 11.6 | 21.6 | -2.4 | -0.4
SMILES | CHOP inh | WT yeast gro inh | L major viab | RAM inhibit
O=C(Nc1ccccc1N1CCOCC1)c1cccc(F)c1 | -5.0 | 76.0* | 3.7 | -0.7
Cc1ccc(S(=O)(=O)N2CCOCC2)cc1C(=O)N1c2ccccc2Sc2ccccc21 | 16.6 | -6.3 | 99.0* | 4.0
CC(C)c1ccc2[nH]c(O)c(N=NC(=O)c3cccc(S(=O)(=O)N4CCCCC4)c3)c2c1 | 66.4 | 1.8 | 98.8* | 0.9
Cc1cc(C)n(-c2nc3sc4c(c3c(=O)[nH]2)CCCC4)n1 | -74.9 | 73.2* | 99.2* | 1.9
CC1CCCN(c2nc3c(c(=O)[nH]c(=O)n3C)n2CCSc2ncccn2)C1 (stereo not given) | 12.5 | -9.1 | -6.5 | 2.1
CCOC(=O)c1sc(/N=C/c2c(O)ccc3ccccc23)cc1C | -19.3 | 0.5 | -10.0 | 9.0*
O=C(c1cc2c(s1)CCCC2)N1CCN(Cc2ccc3c(c2)OCO3)CC1 | 5.5 | 37.6 | 94.2* | 0.9
CC(=O)NCCNC(=O)c1ccc(Sc2ccccc2)c([N+](=O)[O-])c1 | 26.3 | 4.0 | 5.9 | 7.6
Cc1cccc(CSc2nnc(CCNC(=O)OC(C)(C)C)o2)c1 | -1.2 | nt | nt | nt
CCOC(=O)c1ccc[n+](CC(=O)Nc2cc(C(F)(F)F)ccc2Cl)c1 | -4.0 | -13.6 | -1.8 | 0.3
COc1cccc(C(=O)N2CCN(C3CCC(c4ccccc4)CC3)CC2)c1OC (stereo not given) | 40.3 | -20.2 | 100.1* | 0.5
Cc1cccc(OCCOCCN2CCOCC2)c1C | -13.9 | -6.3 | 87.7* | -0.3
CC1=NN(C(=O)c2c(Br)c(C)nn2C)C(O)(C(F)(F)F)C1 (stereo not given) | 13.2 | -3.5 | -3.9 | -1.1
CCOC(=O)N1CCN(C(=O)CN(C)S(=O)(=O)c2ccc3c(c2)c(=O)n(C)c(=O)n3C)CC1 | -2.5 | -0.9 | -3.0 | 2.5
Cc1ncc([N+](=O)[O-])n1CC(=O)Nc1ccc2c(c1)OCO2 | 0.0 | 6.2 | 0.9 | 0.5
CN(Cc1ccccc1)C(=O)c1nc2ccccn2c1CNCCOc1cccnc1 | -10.5 | -23.0 | -4.4 | -0.1
Cc1ccc(-c2csc(NC(=O)CSc3nc4ccccc4c(=O)n3CCCN(C)C)n2)cc1 | 43.3 | 82.5* | 100.5* | -0.8
COc1ccc2[nH]cc(/C=C/C(=O)c3ccccc3)c2c1 | -3.7 | nt | nt | nt
COc1ccc(CN2C(=O)/C(=C/c3ccncc3)SC2=S)cc1 | 11.5 | 0.4 | 67.8* | -1.7
CC(=O)N(C)c1ccc(N=Nc2c(C)[nH]n(C(N)=S)c2=O)cc1 | -15.6 | 23.0 | 18.2 | 0.4
O=C(NC(C(=O)N/N=C/c1c2ccccc2cc2ccccc12)c1n[nH]c(=O)c2ccccc12)c1ccccc1 (stereo not given) | -8.2 | -6.0 | 92.5* | 5.1
CC12CN3CC(C)(CN(C1)C3c1ccc(F)cc1)C2 (stereo not given) | 0.3 | 14.1 | -4.4 | 1.4
Cc1noc(C)c1C(=O)Nc1sc2c(c1C(N)=O)CCCCC2 | 91.3* | 6.2 | -9.8 | nt
CCOc1cccc(C(=O)NC(=S)Nc2ccccc2)c1 | -21.7 | 20.5 | -1.1 | -0.6
Nc1nc(CN2CCN(Cc3ccc4c(c3)OCO4)CC2)nc(Nc2ccccc2)n1 | -5.1 | -12.4 | 71.5* | -0.6
SMILES | CHOP inh | WT yeast gro inh | L major viab | RAM inhibit
C(=C\c1ccc2ccccc2n1)/c1ccccc1 | 70.8* | nt | nt | nt
COCCCNC(=O)CCCn1c(=O)c2ccccc2n(Cc2cccc([N+](=O)[O-])c2)c1=O | 19.2 | -13.7 | -3.1 | 2.8
COc1ccc2nc(NC(=O)CC3Oc4ccccc4NC3=O)sc2c1 (stereo not given) | 75.0* | nt | nt | nt
NS(=O)(=O)c1ccc(NCc2cc(Cl)ccc2OCc2ccc(F)cc2)cc1 | 40.5 | 13.3 | 54.4* | 5.2
O=C(CCN1CCOCC1)c1ccc2c(c1)OCCO2 | -61.8 | -1.5 | 100.5* | -1.4
O=C(Nc1cccc(-c2nc3cccnc3s2)c1)c1cccnc1Cl | 19.9 | nt | nt | nt
COc1cc(O)c(CC=C(C)C)c(O)c1C(=O)CCc1ccc(O)cc1 | 88.6* | nt | nt | nt
CNC(=S)NC(CC(=O)OC)c1ccc2c(c1)OCO2 (stereo not given) | -6.5 | 0.3 | 4.2 | 0.1
CCC(=O)Nc1nnc(Sc2ccc(N(C)C)cc2)s1 | 4.2 | -13.7 | -5.8 | 4.1
